Bioassay records deposited in PubChem BioAssay by Broad Institute.
An excerpt weighted towards active compounds, which were near 2.3% of everything screened.
Pf Dd2 growth: blocks growth of Plasmodium falciparum Dd2 parasites; P. falciparum Dd2 growth, SYBR Green, 72 h; stronger effect = lower value; activity change, % at 10 µM; hit rate 2.3% among 94,000; AID 1159554; in the data active means activity change below about -80%; inconclusive means no clear call, values can overlap the other calls
C diff growth: inhibitors of Clostridium difficile growth. growth activity, negative = inhibition, % at 16 µg/mL (by protocol). hit rate 0.25% among 86,000. Clostridium difficile clinical isolate growth, OD600, 24 h; stronger effect = lower value;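 active means mean growth activity at or below -80% and every replicate also at or below -80%; inconclusive means mean at or below -80% but some replicate above -80%; inactive means mean growth activity above -80%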;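 further: 0% = DMSO wells and -100% = levofloxacin 16 µg/mL wells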
* marks the source's active call; other numbers are inactive results; ! = a repeat was not active.

`CCCN1C[C@H](C)[C@H](OC)CN(C)C(=O)c2cc(NC(=O)COC)ccc2OC[C@@H]1C` gave Pf Dd2 growth 2 and C diff growth 1.
`COc1ccc(C#Cc2ccc([C@@H]3[C@H](CO)N4CCCCN(Cc5ccccc5F)C[C@@H]34)cc2)cc1` gave Pf Dd2 growth -82* and C diff growth -97*.
Screening CO[C@H]1CN(C)C(=O)c2cc(NC(=O)Nc3ccccc3Cl)ccc2OC[C@@H](C)NC[C@@H]1C returned Pf Dd2 growth -15.
COc1ccc2c3c(n(C)c2c1)[C@@H](CO)N(C(=O)C1CCC1)CC31CN(C)C1 was read as Pf Dd2 growth 5 and C diff growth -6.
For COc1ccc2c3c(n(C)c2c1)[C@H](CO)N(C)CC31CCN(C(=O)NC(C)C)CC1 the results were Pf Dd2 growth -7 and C diff growth 7.
Screening COc1ccc2c3c(n(C)c2c1)[C@@H](CO)N(C(=O)Nc1cccc(F)c1)CC31CN(Cc2nccs2)C1 returned Pf Dd2 growth -85* and C diff growth -10.
For C[C@H](CO)N1C[C@H](C)[C@H](CN(C)C(=O)c2ccccc2F)Oc2ncc(C#Cc3cccc(F)c3)cc2C1=O the results were Pf Dd2 growth -77 and C diff growth 2.
`O=C(C1CCCC1)N1C[C@@H]2N[C@H](C1)C2c1ccc(-c2cncnc2)cc1` (stereo partly drawn) gave Pf Dd2 growth -9 and C diff growth 3.
O=S(=O)(c1ccccc1)N1C[C@@H]2N[C@H](C1)C2c1ccc(-c2ccc(F)cc2)cc1 (stereo partly drawn) was read as Pf Dd2 growth -84*! and C diff growth 9.
`C[C@@H]1CN([C@H](C)CO)C(=O)c2cc(NC(=O)NC3CCCCC3)ccc2O[C@@H]1CN(C)S(=O)(=O)c1ccc(F)cc1` gave Pf Dd2 growth 12 and C diff growth -11.
For COc1ccc2c3c([nH]c2c1)[C@H](CO)N(C(=O)Nc1cccc(F)c1)CC31CCN(S(=O)(=O)c2cccc(C)c2)CC1 the results were Pf Dd2 growth -82* and C diff growth -11.
For C[C@H]1CCCCO[C@@H](CN(C)S(=O)(=O)c2ccccc2)[C@@H](C)CN([C@@H](C)CO)C(=O)c2cc(NC(=O)c3ccccc3)ccc2O1 the results were Pf Dd2 growth -68.
For C[C@@H](NC(=O)C[C@H]1CC[C@H]2[C@@H](COC[C@H](O)CN2C(=O)Nc2cc(Cl)cc(Cl)c2)O1)c1ccccc1 the results were Pf Dd2 growth -9.
C[C@H]1CN([C@@H](C)CO)C(=O)Cc2cc(NC(=O)CCCCCC(=O)Nc3ccccc3N)ccc2O[C@H]1CN(C)Cc1ccc(-c2ccccc2)cc1 was read as Pf Dd2 growth -82* and C diff growth 0.
Screening COc1ccc2c3c(n(C)c2c1)[C@@H](CO)N(C(=O)Nc1ccc(F)cc1)CC31CN(Cc2ccccn2)C1 returned Pf Dd2 growth -57 and C diff growth -3.
`COc1ccccc1C#Cc1ccc([C@H]2[C@H](C#N)N(C(=O)C3CC3)[C@H]2CO)cc1` gave Pf Dd2 growth -37 and C diff growth 5.
C[C@@H]1CCCCO[C@H](CN(C)C(=O)Nc2ccc(C(F)(F)F)cc2)[C@@H](C)CN([C@@H](C)CO)C(=O)c2cc(NC(=O)Nc3ccccc3)ccc2O1 was read as Pf Dd2 growth -85* and C diff growth -6.
Screening C[C@@H]1CN([C@@H](C)CO)C(=O)c2cc(-c3ccccc3)cnc2O[C@H]1CN(C)C(=O)Cc1ccccn1 returned Pf Dd2 growth -6 and C diff growth -2.
For C[C@@H]1CN([C@@H](C)CO)C(=O)c2cc(NS(=O)(=O)c3ccc(F)cc3)ccc2O[C@@H](C)CCCCO[C@@H]1CN(C)C(=O)Nc1ccc(C(F)(F)F)cc1 the results were Pf Dd2 growth -88* and C diff growth -1.
`CN(C)C(=O)c1cccc(-c2ccc3c(c2)[C@@H]2[C@@H](CCN2C(=O)C2CCOCC2)[C@H](CO)N3)c1` gave Pf Dd2 growth 3 and C diff growth 2.
CCCNC(=O)N1CC2(CCN(C(=O)CN(C)C)CC2)c2c(n(C)c3cc(OC)ccc23)[C@H]1CO was read as Pf Dd2 growth -88* and C diff growth -4.
Screening c1cncc(CN2C[C@@H]3N[C@H](C2)C3c2ccc(-c3cccnc3)cc2)c1 (stereo partly drawn) returned Pf Dd2 growth -69 and C diff growth -8.
`O=C(N[C@@H]1CC[C@H](CCNC(=O)C2CC2)O[C@@H]1CO)c1ccccn1` gave C diff growth 0.
`C[C@H](NC(=O)C[C@@H]1CC[C@H](NC(=O)C2CCC2)[C@H](CO)O1)c1ccccc1` gave Pf Dd2 growth 10.
`O=C(N[C@H]1C=C[C@H](CC(=O)N2CCN(c3ccccc3)CC2)O[C@@H]1CO)c1ccccc1` gave Pf Dd2 growth 2 and C diff growth -3.
For C[C@H](CO)N1C[C@H](C)[C@@H](CN(C)C(=O)Nc2ccc(C(F)(F)F)cc2)OCCCC[C@H](C)Oc2ccc(NC(=O)Nc3cccc4ccccc34)cc2C1=O the results were Pf Dd2 growth -86* and C diff growth -12.
CO[C@@H]1CN(C)C(=O)c2ccc(NC(=O)Nc3ccccc3F)cc2OC[C@@H](C)N(C)C[C@H]1C was read as Pf Dd2 growth -49 and C diff growth 3.
Screening COc1ccccc1CN1CC[C@@H]2[C@@H](CO)Nc3ccc(-c4cccc(F)c4)cc3[C@@H]21 returned Pf Dd2 growth -68 and C diff growth -6.
Screening COCC(=O)N1CCC2(CC1)CN(Cc1cccc(OC)c1)[C@H](CO)c1[nH]c3cc(OC)ccc3c12 returned Pf Dd2 growth inconclusive and C diff growth 2.
For O=C(C[C@H]1C=C[C@H](NC(=O)C2CCC2)[C@@H](CO)O1)Nc1nccs1 the results were Pf Dd2 growth -10 and C diff growth -2.
Screening CNC[C@H]1Oc2cc(C#Cc3cccc(OC)c3)ccc2S(=O)(=O)N([C@@H](C)CO)C[C@@H]1C returned Pf Dd2 growth -46 and C diff growth 5.
For CCCNC(=O)N1C[C@H](C)[C@@H](OC)CN(C)C(=O)c2ccc(NC(=O)CCC)cc2OC[C@H]1C the results were Pf Dd2 growth 24.
`COc1ccc2c3c(n(C)c2c1)[C@H](CO)N(C(=O)c1ccccc1)CC31CCN(C(C)=O)CC1` gave Pf Dd2 growth -36 and C diff growth -1.
COc1ccc(-c2ccc3c(c2)[C@H]2[C@H](CCN2C(=O)C2CCCC2)[C@H](CO)N3C)cc1 was read as Pf Dd2 growth -85* and C diff growth -5.
`Cc1ccccc1S(=O)(=O)N1C[C@@H]2N[C@H](C1)C2c1ccc(-c2ccc(C#N)cc2)cc1` (stereo partly drawn) gave Pf Dd2 growth -84*! and C diff growth 8.
Screening C[C@H]1CN([C@@H](C)CO)C(=O)c2cccc(NC(=O)CCCCCC(=O)Nc3ccccc3N)c2O[C@H]1CN(C)Cc1ccncc1 returned Pf Dd2 growth 23 and C diff growth 2.
